For 15 molecules, Potency results are on record in PubChem BioAssay (NCATS).

Test [1] addresses Aldehyde dehydrogenase, mitochondrial (Homo sapiens) (UniProt P05091). Description: qHTS for Inhibitors of the Aldehyde Dehydrogenase Family (ALDH2) Primary screen (AID 2061308). Further: nearly all actives have a fitted effect of over 55% in size. The following applies: ALDH2 enzyme inhibition qHTS, 1536-well; series mostly up to 56 µM. In general terms: qHTS replaces the single test concentration by a dilution series.
The target in test [2] is Retinaldehyde dehydrogenase 3 (Homo sapiens) (UniProt P47895). Kind of test: qHTS for Inhibitors of the Aldehyde Dehydrogenase Family (ALDH1A3) Primary screen (AID 2061315). The following applies: ALDH inhibition qHTS; series mostly up to 56 µM.

SMILES strings stand for the structures. Results filed as inconclusive are left out. Entries that show only a call come without a potency. The source made the active and inactive calls. The call rests on the fitted dose curve; in most records, active means well fitted curve in the direction sought with a large enough effect; inconclusive means small, poorly fitted or top-dose-only effect, or another doubt; inactive means no such curve, though single readings can be large; an effect the other way counts as inactive or inconclusive.

For the molecule `CC(C)c1ccccc1-c1nc(NCc2ccc(-c3cccnc3)cc2)c2ccccc2n1`, the Potency result in test [1] and in test [2] was “inactive” throughout.

Consider `CC(C)N1Cc2ccc(Nc3nn4c(=O)c5ccccc5nc4s3)cc2C1`, for which the Potency result in test [1] and in test [2] was “inactive” each time.

Consider `O=S(=O)(NCCCCNS(=O)(=O)c1c(F)cccc1F)c1ccc2c(c1)OCCO2`, for which the Potency result in test [1] and in test [2] was “inactive” each time.

`CC(C)c1cc(C(=O)N2CC[C@H](NC(=O)C3CC3)C2)n[nH]1`: the Potency result in test [1] and in test [2] was “inactive” in each case.

`CCN(CC)CCn1c(-c2ccccc2)nc2c(NC3CCCCC3)nc(C)nc21`: the Potency result in test [1] and in test [2] was “inactive” each time.

Turning to `O=C(NCCc1nc2ccccc2n1CCOc1cc(F)ccc1F)C1CCCCC1`, the Potency entry in test [1] and in test [2] was “inactive” in each case.

As for `Cc1cc(Nc2c(Nc3nnc(-c4ccncc4)s3)c(=O)c2=O)ccc1Cl`, the Potency entry in test [1] and in test [2] was “inactive” throughout.

Consider `COc1cnc(-c2ccccc2C(C)C)nc1NCc1ccc(-c2cccnc2)cc1`, for which the Potency result in test [1] and in test [2] was “inactive” throughout.

With `CCn1cnc2c(Nc3cccc(Cl)c3)nc(C#N)nc21`, the Potency result in test [1] and in test [2] was “inactive” each time.

With `O=S(=O)(NC1CCCC(NS(=O)(=O)c2c(F)cccc2F)C1)c1ccc2c(c1)OCCO2` (stereo not given), the Potency entry in test [1] and in test [2] was “inactive” each time.

Take `CC(=O)c1ccc(NC(=O)c2cnn3c(C)cc(C)nc23)cc1`: the Potency entry in test [1] and in test [2] was “inactive” in each case.

On to `COc1cc(O)c(C(CC(=O)N2CCCC(c3ccccc3)C2)c2ccc3c(c2)OCO3)c(OC)c1` (stereo not given), for which the Potency entry in test [1] and in test [2] was “inactive” in each case.

Turning to `Cc1ccc(=O)n(CC(=O)NCCc2ccccc2)n1`, the Potency result in test [1] and in test [2] was “inactive” each time.

With `COc1ccccc1NS(=O)(=O)c1ccc2c(c1)CCC(=O)N2`, the Potency entry in test [1] and in test [2] was “inactive” throughout.

Turning to `Cc1cnc(-c2ccccc2C2CC2)nc1NCc1ccc(-c2cccnc2)cc1`, the Potency result in test [1] and in test [2] was “inactive” each time.
